Some test systems named below: EKVX NSCLC; SN12C renal; UO-31 renal; TK-10 renal; ACHN renal; CAKI-1 renal; CCRF-CEM leukemia; MOLT-4 leukemia; SR leukemia; RPMI-8226 leukemia; OVCAR-8 ovarian; OVCAR-5 ovarian; OVCAR-4 ovarian; SK-OV-3 ovarian; IGROV1 ovarian; OVCAR-3 ovarian; HS 578T breast; NCI/ADR-RES ovarian; T-47D breast.
Test in all cases: NCI-60 one-dose screen, 48 h (100 = growth as untreated, 0 = no growth, -100 = all killed)
Conditions in all cases: 10 µM unless noted

Compounds without any hit were thinned out: in the full panel of roughly 83,000, 20% have a hit.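 Growth was measured after 48 h exposure to one concentration of compound in 96-well plates. Values under 10 count as active.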 Unmarked numbers belong to inactive results. Activity calls are given as the source filed them.

On to `CCOC(=O)c1c(Nc2ccccc2)nn2c(N)c(C#N)c(-c3ccc(F)cc3)nc12`, for which the growth is 83.1% in the experiment with EKVX NSCLC; 95.9% in the experiment with SN12C renal; 78.9% in the experiment on UO-31 renal; 109% in the experiment on TK-10 renal; 81.6% with ACHN renal; 91.2% with CAKI-1 renal. In addition, the growth is 68% with CCRF-CEM leukemia; 46% with MOLT-4 leukemia; 65% in the experiment on SR leukemia; 70.4% in the experiment with RPMI-8226 leukemia; 97.4% in the experiment with OVCAR-8 ovarian; 108% in the experiment with OVCAR-5 ovarian. Moreover, the growth with OVCAR-4 ovarian is 87%; in the experiment with SK-OV-3 ovarian, 93.2%; in the experiment with IGROV1 ovarian it was 93.1%; in the experiment on OVCAR-3 ovarian it was 110%; in the experiment with HS 578T breast it was 79.6%; in the experiment on NCI/ADR-RES ovarian it was 97.4%. Also, in the experiment on T-47D breast, the growth was 64.6%.

For `Nc1c(C(=O)c2ccc(Br)cc2)oc2nc(-c3cnccn3)cc(-c3cccs3)c12`, the growth with EKVX NSCLC is 102%; with SN12C renal, 97.9%; in the experiment with UO-31 renal it was 87.1%; in the experiment on TK-10 renal, 172%; in the experiment with ACHN renal it was 103%; with CAKI-1 renal it was 95.2%. For the same compound, the growth in the experiment with CCRF-CEM leukemia was 100%; with MOLT-4 leukemia, 95%; in the experiment with SR leukemia it was 91.7%; in the experiment with RPMI-8226 leukemia, 99.8%; in the experiment with OVCAR-8 ovarian, 103%; with OVCAR-5 ovarian it was 112%. Moreover, the growth with OVCAR-4 ovarian is 96.3%; in the experiment on SK-OV-3 ovarian, 98.6%; in the experiment with IGROV1 ovarian, 97.4%; with OVCAR-3 ovarian, 108%; in the experiment on HS 578T breast it was 101%; in the experiment with NCI/ADR-RES ovarian, 102%. Further, the growth in the experiment on T-47D breast is 91.4%.

For the compound `Nc1nc(N)c2c(n1)NC(c1ccc(F)cc1)CC(c1ccc(Nc3nc(NCCO)nc(Nc4ccc(Cl)cc4)n3)cc1)=N2` (configuration not stated), the growth in the experiment with EKVX NSCLC was 42.5%; in the experiment with SN12C renal, 59.9%; in the experiment with UO-31 renal it was 34.8%; with TK-10 renal, 111%; with ACHN renal, 39.5%; in the experiment on CAKI-1 renal, 40.9%. The growth is -13.8% (active) in the experiment on CCRF-CEM leukemia; -17.5% (active) in the experiment on MOLT-4 leukemia; -17.9% (active) in the experiment with SR leukemia; -37.6% (active) with RPMI-8226 leukemia; 29% with OVCAR-8 ovarian; 72% with OVCAR-5 ovarian. Besides, the growth in the experiment with SK-OV-3 ovarian is 84%; in the experiment with IGROV1 ovarian it was -25.9% (active); with OVCAR-3 ovarian, 14.1%; in the experiment with HS 578T breast, 42.8%; with NCI/ADR-RES ovarian, 64.5%; with T-47D breast, 60%.

In the case of `C=CCn1c(SCC(=O)c2ccc(Br)cc2)nnc1-c1c[nH]c2ccccc12`, the growth was 92.8% with EKVX NSCLC; 95.6% in the experiment with SN12C renal; 68.4% in the experiment with UO-31 renal; 134% with TK-10 renal; 88.3% in the experiment with ACHN renal; 90.2% in the experiment with CAKI-1 renal. Moreover, the growth in the experiment with CCRF-CEM leukemia was 97.9%; with MOLT-4 leukemia, 91.2%; in the experiment with SR leukemia, 88.7%; in the experiment with RPMI-8226 leukemia, 98.8%; with OVCAR-8 ovarian, 94.7%; in the experiment with OVCAR-5 ovarian it was 96.8%. Moreover, the growth in the experiment with SK-OV-3 ovarian is 113%; in the experiment with IGROV1 ovarian it was 86.7%; in the experiment on OVCAR-3 ovarian it was 110%; in the experiment with HS 578T breast it was 106%; in the experiment on NCI/ADR-RES ovarian it was 98.8%; in the experiment with T-47D breast it was 97%.

`O=C1NC(=C(Cl)Cl)/C(=N/S(=O)(=O)N2CCCCC2CC2(C(F)(F)F)N=N2)N1` (configuration not stated): the growth was 59.2% in the experiment with EKVX NSCLC; 95.8% in the experiment with SN12C renal; 18.2% in the experiment with UO-31 renal; 63.4% with TK-10 renal; -48.9% (active) in the experiment on ACHN renal; -65.4% (active) in the experiment on CAKI-1 renal. The growth was 4.21% (active) with CCRF-CEM leukemia; -33.4% (active) in the experiment with SR leukemia; -6.5% (active) in the experiment on RPMI-8226 leukemia; 17.6% with OVCAR-8 ovarian; 91.1% with OVCAR-5 ovarian; -10.2% (active) with OVCAR-4 ovarian. Also, the growth in the experiment on SK-OV-3 ovarian was 136%; with IGROV1 ovarian, -0.053% (active); in the experiment with OVCAR-3 ovarian, -15.1% (active); with HS 578T breast it was 52.2%; with NCI/ADR-RES ovarian it was 63.4%; in the experiment on T-47D breast, 65.7%.

`CC(=NNc1ncnc2ccccc12)c1ccc(S(C)(=O)=O)cc1`: the growth is 91.1% in the experiment with EKVX NSCLC; 97.2% in the experiment on SN12C renal; 73.1% in the experiment on UO-31 renal; 152% in the experiment with TK-10 renal; 103% with ACHN renal; 89.4% in the experiment on CAKI-1 renal. The growth in the experiment with CCRF-CEM leukemia was 99.9%; in the experiment on MOLT-4 leukemia, 100%; in the experiment with SR leukemia, 100%; in the experiment on RPMI-8226 leukemia it was 98.6%; in the experiment on OVCAR-8 ovarian it was 98.2%; in the experiment with OVCAR-5 ovarian, 111%. Besides, the growth was 102% in the experiment on SK-OV-3 ovarian; 96.5% with IGROV1 ovarian; 118% with OVCAR-3 ovarian; 95.3% in the experiment with HS 578T breast; 103% in the experiment on NCI/ADR-RES ovarian; 103% with T-47D breast.

Take `CCCC(=O)NC(c1ccc(N(CC)CC)cc1)c1cc(C)c2cccnc2c1O` (configuration not stated): the growth in the experiment with EKVX NSCLC was 19.2%; in the experiment on SN12C renal, 26.6%; with UO-31 renal it was 3.42% (active); in the experiment on TK-10 renal it was 31.6%; with ACHN renal, 10.7%; with CAKI-1 renal, 18.7%. Also, the growth was 6.15% (active) in the experiment with CCRF-CEM leukemia; 8.44% (active) in the experiment with MOLT-4 leukemia; 5.57% (active) in the experiment with SR leukemia; 22.6% in the experiment with RPMI-8226 leukemia; 20.5% with OVCAR-8 ovarian; 58% in the experiment with OVCAR-5 ovarian. Besides, the growth with OVCAR-4 ovarian was 40.3%; with SK-OV-3 ovarian, 42%; in the experiment with IGROV1 ovarian, 14.1%; in the experiment on OVCAR-3 ovarian, 18.6%; with NCI/ADR-RES ovarian it was 6.31% (active); with T-47D breast, 26.3%.

Take `COc1cc(/C=C/C(=O)c2ccc(Cl)cc2)ccc1Oc1nc(NCCO)nc(N2CCOCC2)n1`: the growth in the experiment on EKVX NSCLC was 99.6%; in the experiment on SN12C renal it was 96.6%; in the experiment on UO-31 renal, 76.7%; in the experiment on TK-10 renal, 110%; in the experiment on ACHN renal it was 98.8%; in the experiment with CAKI-1 renal it was 94.2%. In addition, the growth in the experiment with CCRF-CEM leukemia is 78.4%; in the experiment on MOLT-4 leukemia it was 78.6%; with SR leukemia, 9.04% (active); with RPMI-8226 leukemia, 65.4%; in the experiment with OVCAR-8 ovarian, 104%; in the experiment on OVCAR-5 ovarian, 102%. Besides, the growth is 114% in the experiment on OVCAR-4 ovarian; 96.6% with SK-OV-3 ovarian; 99% in the experiment with IGROV1 ovarian; 116% with OVCAR-3 ovarian; 84% in the experiment with HS 578T breast; 105% with NCI/ADR-RES ovarian. Also, the growth in the experiment with T-47D breast was 86.1%.
